Assay results from PubChem BioAssay AID651860 (Broad Institute, 2012).
Potency and affinity values are given separately. The source made the active and inactive calls.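 Rule for the calls: active = compounds lowering HepG2 cell ATP luminescence with a fitted half-maximal concentration at most twice the top tested dose; inconclusive = flat fit with 30 to 70 percent signal loss, or poor fit; inactive = the rest.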

assay: HepG2 cell cytotoxicity, dose response, cytotoxicity control, luminescence plate reader, powder samples, set 2 (AID 651860); conditions: HepG2 viability, CellTiter-Glo ATP luminescence, 48 h; series mostly up to 26 µM

Structure (SMILES)	outcome	activity change, negative = cytotoxic
COC(=O)CNc1nc(NS(=O)(=O)c2c(C)cc(C)cc2C)c2ccccc2n1	inactive	–
O=C(O)[C@H]1CCCC[C@H]1C(=O)N1CCc2ccccc2C1 (racemic)	inactive	–
O=C(O)C1CCCCC1C(=O)N1CCc2ccccc2[C@H]1C(=O)NCCc1ccccc1 (stereo not given in full)	inactive	–
O=C(Oc1cc(CN2C(=O)c3ccccc3C2=O)c2ccccc2[n+]1[O-])c1cccc(Cl)c1	inactive	–
COC(=O)C(C(=O)OC)c1cc(NS(=O)(=O)c2c(C)cc(C)cc2C)c2ccccc2c1O	inactive	–
O=C(NCCCN1CCOCC1)c1ccccc1C(=O)NC[C@@H]1c2ccccc2CCN1C(=O)C1CCCCC1C(=O)O (stereo not given in full)	inactive	–
O=C1c2ccccc2C(=O)N1CC1c2ccccc2CCN1C(=O)Cc1ccccc1 (stereo not given)	–	-3.5% [at 6 µM] (inactive)
O=C(O)[C@H]1CCCC[C@H]1C(=O)N1CCc2ccccc2[C@H]1CNS(=O)(=O)c1ccc([N+](=O)[O-])cc1	inactive	–
Cc1cc(C)c(S(=O)(=O)Nc2cc(C(C(=O)OCc3ccccc3)C(=O)OCc3ccccc3)c(O)c3ccccc23)c(C)c1	inactive	–
COC(=O)[C@@H]1CCCC[C@@H]1C(=O)N1CCc2ccccc2[C@H]1CN1C(=O)c2ccccc2C1=O	inactive	–
Cc1ccc(S(=O)(=O)NNc2nc(N3CC(O)CC3C(=O)O)nc3ccccc23)cc1 (stereo not given)	inactive	–
O=C(NC[C@@H]1c2ccccc2CCN1C(=O)[C@@H]1CCCC[C@@H]1C(=O)O)c1ccccc1	inactive	–
O=C(O)C1CCCCC1C(=O)N1CCc2ccccc2C1CN1Cc2ccccc2C1=O (stereo not given)	inactive	–
O=C(O)[C@H]1CCCC[C@H]1C(=O)N1CCC2=C(CCCC2)C1CN1C(=O)c2ccccc2C1=O (stereo not given in full)	inactive	–
Cc1ccc(S(=O)(=O)NNc2nc(NCC(N)=O)nc3ccccc23)cc1	inactive	–
O=C(NC[C@@H]1c2ccccc2CCN1C(=O)[C@@H]1CCCC[C@@H]1C(=O)O)c1ccccc1CO	inactive	–
COC(=O)C1CCCCC1C(=O)N1CCc2ccccc2C1CN1C(=O)c2ccccc2C1=O (stereo not given)	inactive	–
CC(=O)Nc1cc(NS(=O)(=O)c2c(C)cc(C)cc2C)c2ccccc2c1O	inactive	–
O=C(NCCO)c1ccccc1C(=O)NC[C@@H]1c2ccccc2CCN1C(=O)C1CCCCC1C(=O)O (stereo not given in full)	inactive	–
COC(=O)[C@@H]1CCCC[C@@H]1C(=O)N1CCc2ccccc2[C@@H]1CN1C(=O)c2ccccc2C1=O	inactive	–
